± gives the standard deviation. Some results are limits rather than exact numbers.
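Note: 1 nM active piRISC with 0.1 nM target library at 33 °C single turnover.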

One experiment deals with MILI (PIWIL2) piRISC loaded with L1MC piRNA (26 nt). The experiment can be described thus: pre-steady-state target cleavage rate (min^-1); guide: L1MC piRNA 5'p-UAACUAAAUACUAUGCAAGCUGUAGG; MIWI and MILI are mouse PIWI proteins and EfPiwi is from a freshwater sponge; tags in brackets are library labels; higher = faster piRNA-guided slicing of the target. The note with it: auxiliary factor: 500 nM mouse GTSF1. A digest of the protocol: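 In this Cleave-'n-Seq assay, uncleaved targets were sequenced and normalised to depth and to weakly complementary targets. They came from a transcribed, DNA-blocked target RNA library […] mixed with 1 nM active affinity-purified piRISC carrying one synthetic guide, with or without 500 nM GTSF1 partner protein, in HEPES–potassium acetate buffer at 33 °C for 0–8 or 0–960 min. After three trials were pooled and k3 was capped at 0.0001 min^-1, the pre-steady-state cleavage rate was obtained from a burst-and-steady-state fit.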
Turning to UCCUGGAUGUCGAAGCGUAGUAUUUAGUUA, the “pre-steady-state target cleavage rate” value worked out at 0.00313 ± 0.0025.
On to UCCUCCUACAGCUACGAUAGUAUUUACAAA, for which the “pre-steady-state target cleavage rate” value was determined as 0.0587 ± 0.019.
With UCCUGGAUGUCCUUGCAUAGUAUAUUGUUA, the “pre-steady-state target cleavage rate” value was 0.0329 ± 0.0079.
With UCCUGGAUGUCCUUGCAAUGUAUUUAGUAA, the “pre-steady-state target cleavage rate” value was determined as 0.0086 ± 0.0045.
As to UCCUGGAUGUCGUUGCAUAGUAUUAAGUUA, the “pre-steady-state target cleavage rate” value turned out to be 0.142 ± 0.028.
On to UCCUCCUACAGCUUGCAUUAGUAUUUAGUUA, for which the “pre-steady-state target cleavage rate” value stood at 0.0229 ± 0.0088.
Take UCCUGGAUGAGCUUGCAUAGUAAUAAGUUA: the “pre-steady-state target cleavage rate” value came out at 0.202 ± 0.045.
With UCCUGCUACAGCUUGGUUAGUAUUUAGAAA, the “pre-steady-state target cleavage rate” value is 0.018 ± 0.007.
The same measure, in the same setting: in the case of UCCUGGAUGUCCUUGCAUAGUAUUAGUUA it was 0.0068 ± 0.004; in that of UCCUGCUACAGCUACGAUAGUAUUUAGAAA, 0.0517 ± 0.019; in that of UCCUGGAUGUCCAUGCUUAGUAUUUAGUUA, 0.0223 ± 0.0087.
Turning to UCCUGGAUGAGCUUGCAUAGUAAUUAGAAA, the “pre-steady-state target cleavage rate” value was determined as 0.00737 ± 0.0053.
UCCUGGAUCAGCUUGCAUAGAUUUUAGUAA: the “pre-steady-state target cleavage rate” value stood at 0.0227 ± 0.0073.
Take UCCUGGAUCAGGAUGCAUAGUAUUUACAAA: the “pre-steady-state target cleavage rate” value was found to be 0.0127 ± 0.0048.
Consider UCCUGGAUGUGCUUGCAUAGUUUUAAGUUA, for which the “pre-steady-state target cleavage rate” value came out at 0.0104 ± 0.0059.
Same read-out and setting: the result for UCCUGGAUGUGCUUGCAAAGUAUUUAGAAA reads 0.0118 ± 0.0048.
Regarding UCCUGGAUCAGCUUGCACUAGUAUUUAGUUA, the “pre-steady-state target cleavage rate” value worked out at 0.00868 ± 0.0048.
For UCCUGGUACAGCUUGCAUAAGUAUUUAGUUA, the “pre-steady-state target cleavage rate” value was 0.00838 ± 0.0052.
With UCCUGGAUCAGCUUGCUAUGUAUUUACAAA, the “pre-steady-state target cleavage rate” value worked out at 0.00475 ± 0.0036.
Still for that read-out and setting: in the case of UCCUGGAUGAGCUUGCAUAGUAUAUACAAA it was 0.00992 ± 0.0056; in that of UCCUGGAUGAGCUUGCAUACUAUUAAGUUA, 0.00607 ± 0.0038; in that of UCCUGGAUCAGCUUGCAUAGUAUAUAGAAA, 0.115 ± 0.03.
For the sequence UCCUGGAUGAGCAACCAUAGUAUUUAGUAA, the “pre-steady-state target cleavage rate” value came out at 0.0492 ± 0.016.
For UCCUCCUACAGCUAGCAUAGUAUUUUCAAA, the “pre-steady-state target cleavage rate” value is 0.137 ± 0.027.
Regarding UCCUGGUACAGCUUGCAUAGGAUUUAGUUA, the “pre-steady-state target cleavage rate” value was found to be 0.00737 ± 0.0052.
With UCCUGGAUCAGCAUGCAUAGAAUUUAGUUA, the “pre-steady-state target cleavage rate” value came out at 0.0386 ± 0.0077.
For UCCUGCAACAGCUUGCAUAGUAUUUAGAUA, the “pre-steady-state target cleavage rate” value came to 0.125 ± 0.024.
In the case of UCCUGGAUGUCGAUGCAUAGUAUUUAGCUUA, the “pre-steady-state target cleavage rate” value stood at 0.0496 ± 0.014.
As to UCCUGGAACAGCUACCAUAGUAUUUAGAAA, the “pre-steady-state target cleavage rate” value was determined as 0.0138 ± 0.0052.
With “UCCUGGAUGUCGAACCAUAGUAUUUAGUUU [g2:g15:cont:t1U]”, the “pre-steady-state target cleavage rate” value was determined as 0.00385 ± 0.0021.
UCCUCCUACAGCUUGCAUUCUAUUUAGUAA: the “pre-steady-state target cleavage rate” value stood at 0.0535 ± 0.017.
Regarding UCCUGGAUGUGCUUGCAUACUAUUUAGUAA, the “pre-steady-state target cleavage rate” value amounted to 0.00943 ± 0.0038.
Take UCCUGGAUGUCCAUGCAUAGUAAUUAGUUA: the “pre-steady-state target cleavage rate” value was 0.0249 ± 0.0072.
Same read-out and setting: in the case of UCCUGGAACUCCUUGCAUAGUAUUUUCAAA it was 0.0315 ± 0.0074; in that of UCCUCCUACAGCUUGCAUUCUAUUUUCAAA, 0.0147 ± 0.0054.
Consider UCCUGGAUGAGCAUGCAUAGUAUUUUGUUA, for which the “pre-steady-state target cleavage rate” value came out at 0.115 ± 0.025.
Take UCCUGGAUGUCGAACGUAAGUAAUUAGAUA: the “pre-steady-state target cleavage rate” value is under 0.0001.

Still in this experiment, the particulars now being: auxiliary factor: none (no GTSF1).
For the sequence UCCUGGAUGUCGUUCCAUAGUAUUUAGAUA, the “pre-steady-state target cleavage rate” value was under 0.0001.
Turning to UCCUGGAUGUCGAACGUUUGUAUUUAGUAA, the “pre-steady-state target cleavage rate” value was under 0.0001.
Regarding UCCUGGAUGUCGAACGUUAGUUAUUUAGUUA, the “pre-steady-state target cleavage rate” value was under 0.0001.

(Values after the supplement of paper PMC10338343.)
